Biological target: T1, STAM 1-143 VHS (domain begin residue: 1, domain end residue: 143), Q92783
T1 chain: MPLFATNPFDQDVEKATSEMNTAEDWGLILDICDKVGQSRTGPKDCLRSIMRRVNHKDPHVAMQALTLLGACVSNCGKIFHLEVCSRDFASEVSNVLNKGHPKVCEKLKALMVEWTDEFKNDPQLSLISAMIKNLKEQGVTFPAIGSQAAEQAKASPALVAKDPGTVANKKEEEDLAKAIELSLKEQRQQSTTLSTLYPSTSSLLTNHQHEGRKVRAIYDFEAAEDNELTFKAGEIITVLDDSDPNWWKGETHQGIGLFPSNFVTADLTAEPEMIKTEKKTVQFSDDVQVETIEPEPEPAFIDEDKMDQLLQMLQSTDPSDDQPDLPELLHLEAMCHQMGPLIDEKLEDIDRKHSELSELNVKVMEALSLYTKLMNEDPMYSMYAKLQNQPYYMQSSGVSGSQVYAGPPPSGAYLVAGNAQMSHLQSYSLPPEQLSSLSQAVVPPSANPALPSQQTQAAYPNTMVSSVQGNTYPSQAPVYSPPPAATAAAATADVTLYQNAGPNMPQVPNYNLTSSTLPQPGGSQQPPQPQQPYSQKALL
Test: phage ELISA signal ratio (GST-PRM binding over GST background); higher = stronger binding of peptide-phage to the PRM
Outline: (§1)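 Human peptide recognition domains were expressed in 96-well plates as fusions to the C-terminus of glutathione S-transferase (GST) and selected against an M13 phage library displaying randomized hexadecapeptides, cysteine-free and glycine-flanked, on the gene-8 major coat protein. Five selection rounds were run, and approximately 48 individual clones from rounds 4 and 5 were tested by phage ELISA. Each value is the ELISA signal on the GST-domain fusion divided by the signal on GST alone. Positive clones were sequenced.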

Binder | phage ELISA signal ratio
DQEWLSKPWQFWAMDM | 4.69
NKHDTEEFMVRTFLSE | 6.48
AYVWDDWVWTSLPWVE | 6.69
TQFNMHDEALFMTKLF | 19.2
EPYMIQVPWESHWDVH | 9.25
HSEIWLMTYLDSLAMY | 13
NPHSHQQFMQAVENHI | 22.2

Biological target: T2, TDRD1 261-449 TUDOR (domain begin residue: 261, domain end residue: 449), Q9BXT4
T2 chain: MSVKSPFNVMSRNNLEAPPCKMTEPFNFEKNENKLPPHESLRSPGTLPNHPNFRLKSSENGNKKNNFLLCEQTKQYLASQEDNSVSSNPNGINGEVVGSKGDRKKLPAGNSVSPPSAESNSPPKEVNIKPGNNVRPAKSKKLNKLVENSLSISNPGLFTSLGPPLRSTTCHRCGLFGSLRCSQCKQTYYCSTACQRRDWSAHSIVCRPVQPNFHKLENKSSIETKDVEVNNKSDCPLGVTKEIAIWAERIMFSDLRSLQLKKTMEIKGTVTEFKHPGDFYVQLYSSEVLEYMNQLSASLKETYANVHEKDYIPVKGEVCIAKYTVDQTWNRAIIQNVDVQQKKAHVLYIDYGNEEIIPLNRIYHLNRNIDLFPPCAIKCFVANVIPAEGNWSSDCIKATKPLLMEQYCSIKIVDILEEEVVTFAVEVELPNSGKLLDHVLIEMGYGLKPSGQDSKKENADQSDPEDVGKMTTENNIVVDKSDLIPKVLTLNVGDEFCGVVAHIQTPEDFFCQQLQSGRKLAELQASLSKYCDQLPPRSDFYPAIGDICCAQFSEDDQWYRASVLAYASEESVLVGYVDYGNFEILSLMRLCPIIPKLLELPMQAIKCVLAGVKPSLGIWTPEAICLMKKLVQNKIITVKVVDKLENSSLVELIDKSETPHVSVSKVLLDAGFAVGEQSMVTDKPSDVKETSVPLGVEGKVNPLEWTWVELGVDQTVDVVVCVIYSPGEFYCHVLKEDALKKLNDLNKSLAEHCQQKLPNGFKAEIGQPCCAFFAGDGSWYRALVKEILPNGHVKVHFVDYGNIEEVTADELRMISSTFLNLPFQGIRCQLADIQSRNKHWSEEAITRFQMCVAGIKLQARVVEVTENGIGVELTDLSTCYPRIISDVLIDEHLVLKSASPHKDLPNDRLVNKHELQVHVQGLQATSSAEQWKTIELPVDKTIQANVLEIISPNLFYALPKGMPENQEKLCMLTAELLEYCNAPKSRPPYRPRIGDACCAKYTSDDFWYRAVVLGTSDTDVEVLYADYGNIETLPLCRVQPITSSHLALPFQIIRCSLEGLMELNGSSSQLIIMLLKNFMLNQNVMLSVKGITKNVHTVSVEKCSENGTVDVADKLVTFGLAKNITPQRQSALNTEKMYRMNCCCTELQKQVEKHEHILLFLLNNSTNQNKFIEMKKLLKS
Test: as above
Outline: as §1

Binder | phage ELISA signal ratio
ELWQHWDMWNVEEPEF | 7.88
MPLHEWEAGWPWEVVG | 7.35
EMHWMDIWDSLLPESK | 7.87

biological target: TLN2 312-417 IRS (domain begin residue: 312, domain end residue: 417), Q9Y4G6; test: as above
Outline: as §1

Sequence of TLN2 312-417 IRS (domain begin residue: 312, domain end residue: 417), Q9Y4G6 (Q9Y4G6 whole entry): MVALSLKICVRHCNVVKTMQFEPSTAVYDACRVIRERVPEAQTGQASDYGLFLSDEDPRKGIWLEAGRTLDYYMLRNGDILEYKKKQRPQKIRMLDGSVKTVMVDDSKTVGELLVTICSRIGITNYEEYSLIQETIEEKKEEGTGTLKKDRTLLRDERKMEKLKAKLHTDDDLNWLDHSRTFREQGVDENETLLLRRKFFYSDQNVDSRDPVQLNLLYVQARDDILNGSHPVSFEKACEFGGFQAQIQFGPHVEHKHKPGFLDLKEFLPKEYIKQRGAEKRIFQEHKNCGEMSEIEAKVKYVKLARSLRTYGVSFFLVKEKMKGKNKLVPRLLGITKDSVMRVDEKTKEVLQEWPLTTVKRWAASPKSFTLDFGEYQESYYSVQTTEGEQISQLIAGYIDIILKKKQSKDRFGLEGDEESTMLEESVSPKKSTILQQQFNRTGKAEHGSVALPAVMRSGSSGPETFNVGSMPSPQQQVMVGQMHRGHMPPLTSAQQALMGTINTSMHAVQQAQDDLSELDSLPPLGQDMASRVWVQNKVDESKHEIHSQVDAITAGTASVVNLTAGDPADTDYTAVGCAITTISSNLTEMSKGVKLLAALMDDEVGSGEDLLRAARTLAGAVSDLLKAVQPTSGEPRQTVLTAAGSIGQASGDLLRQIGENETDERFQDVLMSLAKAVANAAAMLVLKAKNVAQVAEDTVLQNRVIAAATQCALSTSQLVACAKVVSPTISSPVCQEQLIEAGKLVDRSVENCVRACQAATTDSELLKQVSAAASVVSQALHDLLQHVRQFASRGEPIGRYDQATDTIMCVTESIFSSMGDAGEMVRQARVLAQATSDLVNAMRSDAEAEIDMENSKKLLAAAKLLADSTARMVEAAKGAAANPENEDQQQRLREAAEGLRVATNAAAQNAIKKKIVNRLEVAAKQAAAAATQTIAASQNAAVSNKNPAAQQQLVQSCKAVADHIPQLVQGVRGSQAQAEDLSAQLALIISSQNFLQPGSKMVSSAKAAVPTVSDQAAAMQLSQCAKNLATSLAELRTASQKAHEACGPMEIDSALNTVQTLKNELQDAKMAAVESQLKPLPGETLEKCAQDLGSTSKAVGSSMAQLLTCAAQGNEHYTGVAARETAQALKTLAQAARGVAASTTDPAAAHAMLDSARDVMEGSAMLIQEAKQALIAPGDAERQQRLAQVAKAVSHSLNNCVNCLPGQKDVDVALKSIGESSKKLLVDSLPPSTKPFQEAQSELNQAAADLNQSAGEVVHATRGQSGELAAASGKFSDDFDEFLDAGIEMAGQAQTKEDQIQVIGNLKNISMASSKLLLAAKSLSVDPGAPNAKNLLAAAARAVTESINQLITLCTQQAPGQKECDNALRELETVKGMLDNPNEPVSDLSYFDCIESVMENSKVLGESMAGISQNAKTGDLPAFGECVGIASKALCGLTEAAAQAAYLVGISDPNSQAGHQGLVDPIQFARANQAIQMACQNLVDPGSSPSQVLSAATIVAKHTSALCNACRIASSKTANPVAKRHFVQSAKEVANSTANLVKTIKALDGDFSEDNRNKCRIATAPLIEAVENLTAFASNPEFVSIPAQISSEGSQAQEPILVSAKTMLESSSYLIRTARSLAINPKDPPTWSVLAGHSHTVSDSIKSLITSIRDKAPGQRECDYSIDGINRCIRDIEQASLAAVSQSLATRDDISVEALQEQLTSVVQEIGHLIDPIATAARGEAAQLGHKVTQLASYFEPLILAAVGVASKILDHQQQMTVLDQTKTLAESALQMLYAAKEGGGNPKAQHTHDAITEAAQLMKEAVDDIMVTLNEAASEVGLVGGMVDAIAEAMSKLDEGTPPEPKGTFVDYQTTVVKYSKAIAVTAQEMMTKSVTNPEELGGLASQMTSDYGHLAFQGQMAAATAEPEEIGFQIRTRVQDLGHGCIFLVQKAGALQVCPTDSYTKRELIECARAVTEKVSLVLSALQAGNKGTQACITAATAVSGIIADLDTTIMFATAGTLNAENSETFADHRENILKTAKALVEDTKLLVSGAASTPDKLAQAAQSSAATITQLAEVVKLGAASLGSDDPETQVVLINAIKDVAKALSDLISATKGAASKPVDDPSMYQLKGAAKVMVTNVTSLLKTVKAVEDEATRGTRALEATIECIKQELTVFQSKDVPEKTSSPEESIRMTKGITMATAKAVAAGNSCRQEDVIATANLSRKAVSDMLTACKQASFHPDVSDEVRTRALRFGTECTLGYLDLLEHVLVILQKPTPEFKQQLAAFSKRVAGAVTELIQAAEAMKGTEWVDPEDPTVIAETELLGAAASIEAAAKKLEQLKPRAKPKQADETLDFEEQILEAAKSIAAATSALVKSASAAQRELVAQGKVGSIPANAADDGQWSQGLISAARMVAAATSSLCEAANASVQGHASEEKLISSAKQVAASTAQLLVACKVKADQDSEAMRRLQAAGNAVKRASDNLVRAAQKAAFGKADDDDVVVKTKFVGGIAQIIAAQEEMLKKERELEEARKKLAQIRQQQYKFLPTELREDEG

Binder | phage ELISA signal ratio
MEWVEVYTKTDYAFPP | 17.8
QNNFIQLQEWHWLEGW | 11.2
WDLNAQVEHMWQYGIA | 15.9

Biological target: T3, SPSB4 1-273 SPRY (domain begin residue: 1, domain end residue: 273), Q96A44
T3 chain: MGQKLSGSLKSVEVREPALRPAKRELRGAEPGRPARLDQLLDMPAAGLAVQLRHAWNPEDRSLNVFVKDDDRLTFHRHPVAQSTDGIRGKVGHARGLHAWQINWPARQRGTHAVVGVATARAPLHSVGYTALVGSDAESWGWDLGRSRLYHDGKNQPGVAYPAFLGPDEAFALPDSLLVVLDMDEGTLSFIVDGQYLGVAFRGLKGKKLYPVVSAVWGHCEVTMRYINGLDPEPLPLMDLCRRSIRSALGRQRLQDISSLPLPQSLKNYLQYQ
Test: as above
Outline: as §1

Binder | phage ELISA signal ratio
MVQDSINNNNWLVPWV | 7.42
WDFVGEWDSNNNTVTR | 7.05

Biological target: T4, SPSB2 26-221 SPRY (domain begin residue: 26, domain end residue: 221), Q99619
T4 chain: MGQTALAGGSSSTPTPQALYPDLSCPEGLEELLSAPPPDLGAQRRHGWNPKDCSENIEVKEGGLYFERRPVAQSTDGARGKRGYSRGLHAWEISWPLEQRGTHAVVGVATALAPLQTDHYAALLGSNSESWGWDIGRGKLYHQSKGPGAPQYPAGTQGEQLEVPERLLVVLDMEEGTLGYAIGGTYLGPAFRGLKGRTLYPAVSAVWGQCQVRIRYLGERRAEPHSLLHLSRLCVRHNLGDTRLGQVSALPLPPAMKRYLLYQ
Test: as above
Outline: as §1

Binder | phage ELISA signal ratio
EVMYDWNGNASSLLMM | 35.3
YPQWLASSRGEMNNNI | 36.2
YEIMENNNWLNNAGVF | 40.1
MEKDMNGNMAVFEMHH | 39.2
RFPMYDHNANLLPLPQ | 38.1
GFEFHPVYDWNNNIQK | 36.6
MDFTDVNGNLLNAFTA | 38.3

Biological target: T5, TCEA2 231-299 TFIIS_C (domain begin residue: 231, domain end residue: 299), Q15560
T5 chain: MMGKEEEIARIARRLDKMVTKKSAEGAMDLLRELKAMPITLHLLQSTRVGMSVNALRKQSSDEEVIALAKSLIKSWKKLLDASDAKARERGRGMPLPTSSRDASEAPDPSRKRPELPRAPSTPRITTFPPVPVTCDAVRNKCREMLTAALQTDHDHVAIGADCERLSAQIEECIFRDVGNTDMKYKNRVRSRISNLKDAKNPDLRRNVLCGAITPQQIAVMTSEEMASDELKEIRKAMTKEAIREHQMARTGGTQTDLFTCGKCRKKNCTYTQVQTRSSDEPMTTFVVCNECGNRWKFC
Test: as above
Outline: as §1

Binder | phage ELISA signal ratio
WAWEDMWFMEQLESTE | 3.89

biological target: TLN1 309-401 IRS (domain begin residue: 309, domain end residue: 401), Q9Y490; test: as above
Outline: as §1

Sequence of TLN1 309-401 IRS (domain begin residue: 309, domain end residue: 401), Q9Y490 (Q9Y490 whole entry): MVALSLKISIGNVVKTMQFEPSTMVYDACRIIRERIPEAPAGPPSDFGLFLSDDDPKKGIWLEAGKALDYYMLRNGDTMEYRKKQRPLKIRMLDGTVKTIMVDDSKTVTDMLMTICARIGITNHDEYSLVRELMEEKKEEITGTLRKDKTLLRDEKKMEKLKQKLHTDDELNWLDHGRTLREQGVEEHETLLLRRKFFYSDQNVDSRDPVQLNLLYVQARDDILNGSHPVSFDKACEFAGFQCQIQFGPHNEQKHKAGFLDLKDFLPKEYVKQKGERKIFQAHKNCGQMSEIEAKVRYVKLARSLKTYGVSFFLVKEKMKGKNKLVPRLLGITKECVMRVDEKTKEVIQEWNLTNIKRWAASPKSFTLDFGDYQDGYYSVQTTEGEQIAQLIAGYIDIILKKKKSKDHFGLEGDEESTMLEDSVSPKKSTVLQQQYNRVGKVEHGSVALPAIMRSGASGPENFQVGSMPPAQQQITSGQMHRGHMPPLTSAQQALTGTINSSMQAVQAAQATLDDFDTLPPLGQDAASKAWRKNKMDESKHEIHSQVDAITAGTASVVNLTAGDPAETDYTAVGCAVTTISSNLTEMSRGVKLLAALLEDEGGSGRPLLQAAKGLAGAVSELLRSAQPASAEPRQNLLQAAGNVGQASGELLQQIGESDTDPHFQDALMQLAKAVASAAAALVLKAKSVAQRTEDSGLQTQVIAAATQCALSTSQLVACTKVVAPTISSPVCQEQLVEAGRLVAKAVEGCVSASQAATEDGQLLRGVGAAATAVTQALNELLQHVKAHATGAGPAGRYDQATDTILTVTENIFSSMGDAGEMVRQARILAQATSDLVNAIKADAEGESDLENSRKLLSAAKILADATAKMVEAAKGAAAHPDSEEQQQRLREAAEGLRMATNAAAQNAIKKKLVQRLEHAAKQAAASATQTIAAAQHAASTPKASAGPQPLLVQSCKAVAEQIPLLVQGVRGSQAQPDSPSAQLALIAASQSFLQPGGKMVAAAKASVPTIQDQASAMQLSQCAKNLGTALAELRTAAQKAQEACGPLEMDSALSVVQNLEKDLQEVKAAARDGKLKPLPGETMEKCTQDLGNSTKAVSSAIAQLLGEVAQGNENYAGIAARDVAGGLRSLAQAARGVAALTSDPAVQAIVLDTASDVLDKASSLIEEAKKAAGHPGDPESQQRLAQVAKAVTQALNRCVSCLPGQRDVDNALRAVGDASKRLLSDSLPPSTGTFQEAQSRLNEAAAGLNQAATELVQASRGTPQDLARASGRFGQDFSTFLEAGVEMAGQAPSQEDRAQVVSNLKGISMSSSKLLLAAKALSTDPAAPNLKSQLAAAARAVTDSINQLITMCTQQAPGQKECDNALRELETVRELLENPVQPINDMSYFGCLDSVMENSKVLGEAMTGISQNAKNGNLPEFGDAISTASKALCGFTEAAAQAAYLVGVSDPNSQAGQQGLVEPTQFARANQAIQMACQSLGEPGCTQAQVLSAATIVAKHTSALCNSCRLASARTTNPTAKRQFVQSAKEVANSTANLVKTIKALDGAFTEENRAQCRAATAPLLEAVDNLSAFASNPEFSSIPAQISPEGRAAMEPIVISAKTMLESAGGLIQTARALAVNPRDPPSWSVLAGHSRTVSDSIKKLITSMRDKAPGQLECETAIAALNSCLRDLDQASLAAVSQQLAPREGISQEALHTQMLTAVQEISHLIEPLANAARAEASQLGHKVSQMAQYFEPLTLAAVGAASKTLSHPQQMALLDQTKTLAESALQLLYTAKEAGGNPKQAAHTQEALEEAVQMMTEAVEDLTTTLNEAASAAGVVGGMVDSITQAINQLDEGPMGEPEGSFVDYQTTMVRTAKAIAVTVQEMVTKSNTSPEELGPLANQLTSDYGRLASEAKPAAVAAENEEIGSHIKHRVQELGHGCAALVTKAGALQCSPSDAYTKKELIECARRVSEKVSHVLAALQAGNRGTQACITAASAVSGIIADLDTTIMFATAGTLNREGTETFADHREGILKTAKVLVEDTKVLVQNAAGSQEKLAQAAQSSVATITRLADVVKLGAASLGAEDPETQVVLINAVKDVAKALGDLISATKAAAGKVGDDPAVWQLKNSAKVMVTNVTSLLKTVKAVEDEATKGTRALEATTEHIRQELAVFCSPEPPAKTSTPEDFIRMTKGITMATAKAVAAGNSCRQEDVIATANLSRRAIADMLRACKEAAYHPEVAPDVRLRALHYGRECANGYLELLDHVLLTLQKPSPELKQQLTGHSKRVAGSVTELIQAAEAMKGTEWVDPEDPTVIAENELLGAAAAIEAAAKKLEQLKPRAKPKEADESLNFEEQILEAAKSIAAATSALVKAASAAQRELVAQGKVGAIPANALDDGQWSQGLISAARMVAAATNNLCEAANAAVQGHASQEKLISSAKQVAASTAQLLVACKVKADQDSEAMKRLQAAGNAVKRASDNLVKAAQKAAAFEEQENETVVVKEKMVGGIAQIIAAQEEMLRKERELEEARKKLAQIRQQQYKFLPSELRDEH

Binder | phage ELISA signal ratio
PNVGEWQYNLSYIWEM | 15.5
EFTMNWQYPTQYNFIQ | 15.3
VETQWEQWQEYGLKFS | 16.2

Biological target: T6, TDRKH 290-430 TUDOR+SNase (domain begin residue: 290, domain end residue: 430), Q9Y2W6
T6 chain: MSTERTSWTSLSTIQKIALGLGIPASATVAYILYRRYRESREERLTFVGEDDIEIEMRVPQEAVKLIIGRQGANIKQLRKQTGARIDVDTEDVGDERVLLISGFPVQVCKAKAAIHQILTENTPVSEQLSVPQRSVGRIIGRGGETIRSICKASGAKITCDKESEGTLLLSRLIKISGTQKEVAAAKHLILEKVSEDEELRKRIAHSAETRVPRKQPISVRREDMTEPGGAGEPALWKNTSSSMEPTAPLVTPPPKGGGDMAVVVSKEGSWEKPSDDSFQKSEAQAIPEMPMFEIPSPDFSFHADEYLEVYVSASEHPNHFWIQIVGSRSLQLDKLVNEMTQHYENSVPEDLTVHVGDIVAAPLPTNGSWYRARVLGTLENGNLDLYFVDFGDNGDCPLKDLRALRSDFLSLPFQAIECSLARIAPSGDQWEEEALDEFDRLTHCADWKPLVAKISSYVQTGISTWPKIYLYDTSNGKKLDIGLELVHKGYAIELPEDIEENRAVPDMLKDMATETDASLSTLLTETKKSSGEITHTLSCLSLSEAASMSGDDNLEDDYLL
Test: as above
Outline: as §1

Binder | phage ELISA signal ratio
REMLDYYQGVWVPPVS | 4.26

Biological target: T7, TERF1 58-268 TRF (domain begin residue: 58, domain end residue: 268), P54274
T7 chain: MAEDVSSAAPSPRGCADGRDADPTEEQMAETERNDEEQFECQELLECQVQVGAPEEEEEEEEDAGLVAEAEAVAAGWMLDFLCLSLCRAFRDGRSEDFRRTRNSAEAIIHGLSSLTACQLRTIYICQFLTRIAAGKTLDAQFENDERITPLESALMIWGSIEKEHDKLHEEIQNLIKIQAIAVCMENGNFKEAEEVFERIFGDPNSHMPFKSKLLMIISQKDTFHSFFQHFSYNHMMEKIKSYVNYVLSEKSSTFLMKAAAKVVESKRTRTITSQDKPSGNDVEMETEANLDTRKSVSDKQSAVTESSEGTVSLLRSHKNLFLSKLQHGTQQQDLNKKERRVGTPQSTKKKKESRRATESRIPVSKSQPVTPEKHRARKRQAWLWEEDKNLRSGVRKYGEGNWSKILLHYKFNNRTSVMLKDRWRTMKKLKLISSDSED
Test: as above
Outline: as §1

Binder | phage ELISA signal ratio
EHSFLFEDWMWEGKDH | 5.48

— the supplement of paper PMC7724964
